Screening data (PubChem)
Hits are enriched below; roughly 4.6% of the tested compounds scored in any of these assays.
HSF1 inhib = HSF1 inhibition; NIH3T3-HGL HSE-luciferase, MG132-induced, luminescence 8 h; stronger effect = lower value; hit rate 0.77% among 300,000; activity change, negative = inhibition, % at 7.5 µM (by protocol);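 active means more than half of replicate wells show activity change below -50%, luminescence cut by over half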;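 further: luciferase reports HSF-1 transcriptional activity via heat shock element; 0% = median of DMSO wells and -100% = zero luminescence signal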
HSF1 activator = increases HSF-1 driven luciferase reporter signal; NIH3T3-HGL HSF-1 luciferase reporter, MG132, 8 h; 100% = twice DMSO control signal; activation, % at 9 µM; hit rate 1.7% among 300,000; AID 504408;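 active means mean replicate activation of at least 50% with a set share of replicates each reaching 50%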;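 further: 0% = median of the neutral control wells and 100% = twice that signal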
GAA850 FXN act = frataxin GAA850 promoter activation. HEK293 lucGAA850 FXN promoter luciferase reporter, 24 h; percent of 10 µM SAHA response. activation, % at 6 µM. hit rate 0.56% among 360,000. AID 540364;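 active means activation above the average of all compounds screened plus 3 SD, cutoff fixed separately per campaign, cut at about 7.5% in these data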;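 further: 0% = DMSO wells and 100% = 10 µM SAHA wells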
AHR activator = human AHR activation; activation, % at 5 µM; P35869; AID 2796; AHR-responsive luciferase reporter cells, luminescence; hit rate 2.5% among 320,000; in the data active means activation above about 47%;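 further: 0% = vehicle wells and 100% = reference agonist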
Target sequence (P35869 whole entry, looked up): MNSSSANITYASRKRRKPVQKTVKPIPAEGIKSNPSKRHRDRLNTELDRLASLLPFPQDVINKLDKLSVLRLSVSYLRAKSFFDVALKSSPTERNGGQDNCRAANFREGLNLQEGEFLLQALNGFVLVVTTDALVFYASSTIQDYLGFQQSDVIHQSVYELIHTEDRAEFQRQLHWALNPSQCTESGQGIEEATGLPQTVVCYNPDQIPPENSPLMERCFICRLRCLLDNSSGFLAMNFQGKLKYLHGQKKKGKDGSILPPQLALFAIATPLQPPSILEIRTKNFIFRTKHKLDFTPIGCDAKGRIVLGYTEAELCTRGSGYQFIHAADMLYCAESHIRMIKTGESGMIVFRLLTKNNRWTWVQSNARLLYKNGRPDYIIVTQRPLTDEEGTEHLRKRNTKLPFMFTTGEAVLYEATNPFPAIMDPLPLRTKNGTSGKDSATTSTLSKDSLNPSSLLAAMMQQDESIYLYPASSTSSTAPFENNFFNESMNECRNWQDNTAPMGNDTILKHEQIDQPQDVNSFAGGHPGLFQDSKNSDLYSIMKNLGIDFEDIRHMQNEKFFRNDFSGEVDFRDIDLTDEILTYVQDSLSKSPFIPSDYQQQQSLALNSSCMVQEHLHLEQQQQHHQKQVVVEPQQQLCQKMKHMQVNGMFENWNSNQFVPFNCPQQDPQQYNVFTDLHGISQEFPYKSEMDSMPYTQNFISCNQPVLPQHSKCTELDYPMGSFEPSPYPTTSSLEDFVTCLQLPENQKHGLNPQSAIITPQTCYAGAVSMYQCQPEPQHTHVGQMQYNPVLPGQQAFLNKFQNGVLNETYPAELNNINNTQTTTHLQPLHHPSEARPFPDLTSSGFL
Numbers without * were called inactive; ? = inconclusive; nt = no result given.

SMILES	HSF1 inhib	HSF1 activator	GAA850 FXN act	AHR activator
Cc1n[nH]c(=S)n1/N=C/c1ccc(-c2ccccc2[N+](=O)[O-])o1	11	31	3	60*
CN(CC(=O)Nc1ccc(Cl)c(C(F)(F)F)c1)C(=O)C1CC(=O)N(Cc2ccco2)C1 (centres undefined)	2	-8	3	-1
COc1ccc(C(=O)N[C@H](C(=O)NCc2cccs2)C(C)C)cc1	-6	-3	1	3
Cc1cc2ncn(-c3ncccc3[N+](=O)[O-])c2cc1C	-6	17	3	48*
COc1cccc(CSc2nnc(C(F)(F)F)n2Cc2ccc(F)cc2)c1	38	87*	2	2
Clc1nnc(NN=C2CCCC2)c2ccccc12	2	-22	5	51*
Cc1cc(/C=C(\C#N)C(=O)Nc2ccccc2)c(C)n1-c1cccnc1	23	58*	6	30
COc1ccc2nc(Cl)c(C#N)cc2c1	-65*	-72	4	2
CCOc1ccc(Cn2nnc(C(=O)NCc3ccc(OC)cc3)c2N)cc1	-5	1	-3	2
COC(=O)C1=C(CN2CCCc3ccccc32)NC(=O)NC1c1ccc(F)cc1 (centres undefined)	-71*	-74	-20	1
CC(C)SC1=NC(C)(C)C=C(/C=C/c2ccc(Cl)cc2Cl)N1	57	82*	0	7
Fc1cccc2sc(Nc3nc4cc5c(cc4s3)OCCO5)nc12	-26	-39	0	60*
O=C(NC(=S)Nc1ncc(Br)cc1Br)c1ccccc1	36	76*	4	23
CCOC(=O)c1ccc(NC(=O)COc2ccc(CNCCO)cc2OCC)cc1	-8	-12	0	0
O=C(Nc1cccc(S(=O)(=O)N2CCCCC2)c1)c1cnccn1	-2	-4	1	0
COc1ccc(/C(C)=N/NC(=O)CNC(=O)COc2ccccc2)c(OC)c1	-7	-10	0	2
COC(=O)c1cccc(Cn2c(Cl)c(/C=N/Nc3ccccc3C)sc2=O)c1	155	151*	-1	5
Cc1c(C#N)c(NC(=O)CCl)n(Cc2ccc(F)cc2)c1C	-2	-12	-6	-1
COc1cc(/C=N/N=C2/C(=O)Nc3ccccc32)cc(OC)c1O	-72*	-79	0	34
Cc1nn(CC(=O)Nc2ccc(Br)cc2F)c(=O)c2cccn12	2	-14	1	4
CCCCOc1ccc(-c2cn3ccccc3n2)cc1[N+](=O)[O-]	37	63*	2	-5
S=C(c1ccc(-c2ccc(Cl)cc2)o1)N1CCCCC1	62	101*	4	6
COC(=O)c1cc(NC(=O)CC2NCCNC2=O)cc(C(=O)OC)c1 (centres undefined)	1	0	0	0
O=C(/C=C/c1cccnc1)c1ccc(NC(=O)c2cccc(Br)c2)cc1	-5	19	5	13
COc1ccc(C(=O)/C=C/C(=O)N(CC(=O)NC2CCCCC2)Cc2ccccc2OC)c(O)c1	15	38	-1	nt
SMILES	HSF1 inhib	HSF1 activator	GAA850 FXN act	AHR activator
CCc1ccc2c(COC(=O)c3n[nH]c4ccccc34)cc(=O)oc2c1	50	?	-1	16
Nc1nc(Nc2ccc(Cl)cc2Cl)nc(C(F)(F)F)n1	nt	nt	7	10
O=C(Nc1ccc2ccccc2c1)c1cnccn1	-3	19	7	30
O=C(c1ccc(Cl)cc1)c1c[nH]c(C(=O)NNc2ccccc2)c1	-1	8	4	37
CCOc1ccc(/C=N/NC(=O)c2cc3ccccc3cc2OC)cc1	0	-3	1	-11
C=C(C)CN(CC)c1nc(N)c2c(N)nc3c(c2c1C#N)CC(=O)N3C12CC3CC(CC(C3)C1)C2	18	55*	0	6
CCOc1cc(/C=N/NC(=O)CN(CCc2ccccc2)S(=O)(=O)c2ccc(NC(C)=O)cc2)ccc1O	-89*	-90	-3	3
COc1ccc(C2c3ccc(O)cc3Oc3ncn(Cc4ccccc4)c(=N)c32)cc1OC (centres undefined)	0	8	-1	-2
CC(=O)Nc1ccc(-c2cc(N)n(-c3ccccc3)n2)cc1	-46	-50	8	72*
CCOc1ccc(C(=O)Nc2cccc(-c3cc4ccccc4oc3=O)c2)cc1[N+](=O)[O-]	0	-11	-2	-8
COc1cc2cc(Oc3ccc4ccc(=O)oc4c3)c(=O)oc2cc1OC(=O)C=C(C)C	7	1	nt	-2
CCC(=O)N1N=C(c2ccccc2)CC1c1ccc([N+](=O)[O-])cc1 (centres undefined)	5	34	-1	-1
CCN(CC(=O)c1c(N)n(C)c(=O)n(C)c1=O)c1cccc2ccccc12	62	85*	-3	50*
S=c1[nH]c(-c2ccccc2)cn1/N=C/c1cccc2ccccc12	5	-6	-1	99*
COc1cscc1C(=O)O	0	5	1	-1
O=C(Nc1ccccc1Cl)c1cnccn1	-6	19	0	-4
CS(=O)(=O)c1ncc(Cl)c(C(=O)Nc2ccc3ccccc3c2)n1	-93*	-92	-4	nt
CCC(C(=O)NC1CCCC1)N(Cc1ccco1)C(=O)Cn1nnc(-c2ccc(C)cc2)n1 (centres undefined)	11	15	-2	0
Cc1cccc(NC(=O)/C(C#N)=C\c2cn(CC(=O)O)c3ccccc23)c1	-8	-8	1	1
C=CCOC(=O)C1=C(C)NC(C)=C(C(=O)OCC=C)C1/C=C/c1ccccc1	2	-8	1	13
NC(=NCc1ccc2c(c1)OCO2)NC(=O)c1ccccc1	-13	-18	2	nt
CC(C)(C)C(=O)O/N=C1\CCS(=O)(=O)c2sccc21	8	35	4	5
CCCn1c(=O)c2c(nc3n2CCCN3Cc2ccccc2)n(C)c1=O	-11	-16	-3	3
CCn1c(Cn2nnc(-c3ccccc3)n2)nnc1SCc1ccc(Cl)c(Cl)c1	20	24	1	15
COc1cc(NC(=O)c2ccc([N+](=O)[O-])o2)ccc1NC(=O)c1cccs1	69	127*	1	-2
SMILES	HSF1 inhib	HSF1 activator	GAA850 FXN act	AHR activator
COc1ccc(NC(=O)c2cc([N+](=O)[O-])ccc2O)cc1	-73*	-69	-14	-7
CCOC(=O)C1CCN(S(=O)(=O)c2c(Cl)ccc3nonc23)CC1	156	197*	-16	3
Cc1nnc(N2C(=O)c3cccc4cccc(c34)C2=O)s1	-55*	-63	4	68*
O=C(Nc1ccc(S(=O)(=O)N2CCOCC2)cc1)c1ccco1	-6	8	1	2
Cc1ccc(/C=C(/C#N)c2nc(CCN3C(=O)c4ccccc4C3=O)cs2)cc1	-53*	-65	-3	-1
O=c1[nH]cnc2c1c(-c1ccccc1)cn2-c1ccc(Br)cc1	-4	0	1	-2
